Shown are actives, neighbours in structure and some others; about 21% of the full set was active somewhere.
Cycloheximide cs = Cycloheximide Counterscreen for Small Molecule Inhibitors of Shiga Toxin | actives 12% (n = 300,000) | AID 2314, 2010 | cell reporter, cycloheximide protein synthesis inhibition counterscreen | max response, %; in the data active = max response mostly above about 13%, no sharp cut-off; inactive = mostly below about 14%; note: read at 38.3 µM for the half of the compounds with a filed dose
Pf growth 48h = Primary qHTS for delayed death inhibitors of the malarial parasite plastid, 48 hour incubation; P. falciparum luciferase growth in erythrocytes, 48 h; Potency, µM (doses to about 28.7 µM), usual class: inhibitors; actives 5.9% (n = 310,000)
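A one-generation exposure of luciferase-tagged malaria parasites in RPMI 1640/Albumax erythrocyte culture, 37 C and 5% CO2. Inhibition is inferred from decreased luminescence after adding detection reagent.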
NS1 inh = qHTS Assay for Inhibitors of Influenza NS1 Protein Function; Potency, µM (titrated, usually from 46.1 µM); actives 0.4% (n = 270,000); AID 2326, 2010; calls by dose curve; note: actives are rising curves; nearly all actives have a fitted effect of over 50% in size
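Compounds were scored for reversing the slow growth caused by influenza A NS1 in S. cerevisiae, measured by optical density at 600 nm. Assay medium contained 2% galactose at pH 6.0; NS1-free yeast of the same strain were the positive control.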
Shiga inhibitor = A qHTS for Small Molecule Inhibitors of Shiga Toxin; Vero cells, Shiga toxin protein synthesis inhibition reporter; inhibition, % at 38.7 µM; actives 9.2% (n = 290,000); AID 2315, 2010; in the data active = inhibition mostly above about 28%, no sharp cut-off; inactive = mostly below about 43%
Pf growth 96h = Primary qHTS for delayed death inhibitors of the malarial parasite plastid, 96 hour incubation; P. falciparum luciferase reporter growth, 96 h; Potency, µM (doses to about 28.7 µM), usual class: inhibitors; actives 6.9% (n = 320,000); AID 504834, 2011
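Plates of compound plus infected erythrocytes (2% hematocrit, 0.05% parasitemia final) incubate 96 hours, 37 C, 5% CO2. Detection reagent added; reduced luminescence from the parasites' luciferase reporter flags inhibition.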
Each line names hits and unclear results; the compound was inactive in the other large screens; ! = not active in a repeat. Unless noted, calls come from the whole dose curve; as a rule, active = well fitted inhibition curve with a large enough effect; inconclusive = small, poorly fitted or top-dose-only effect, or another doubt; inactive = no such curve, though single readings can be large or run the other way.

COc1ccc(C2Nc3ccccc3C(=O)N2c2ccccc2)cc1CSc1ccccn1 (stereo unspecified)	Pf growth 48h inconclusive, Pf growth 96h inconclusive
O=C(Nc1ccccc1O)c1ccc([N+](=O)[O-])cc1	Cycloheximide cs 27, Shiga inhibitor 78, Pf growth 96h inconclusive
Cc1cc(/C=C(\C#N)C(=O)NCc2ccco2)c(C)[nH]1	none
C=CCSc1nsc(NC(=O)Nc2ccc(F)cc2)n1	Cycloheximide cs 43, Pf growth 48h inconclusive, Shiga inhibitor 101
Cc1nn(CC(=O)Nc2ccc3c(c2)CCC3)c(C)c1[N+](=O)[O-]	none (no result: Cycloheximide cs, NS1 inh, Shiga inhibitor)
Cc1cc(N2CCN(C(=O)c3ccco3)CC2)n2nc(-c3cccc(Cl)c3)cc2n1	Pf growth 48h 9.3µM
CCOC(=O)c1cc2occc2n1CC(=O)N1CCCc2ccccc21	Pf growth 48h 9.28µM
COc1ccccc1C(=O)Nc1ccncc1	none (no result: Shiga inhibitor)
COC(=O)c1ccc2c(=O)n(CCCCCC(=O)N3CCN(c4ccccc4)CC3)c(=O)[nH]c2c1	none (no result: Pf growth 48h)
COC(=O)COc1ccc(S(=O)(=O)Nc2ccc3c(c2)OCCO3)cc1Cl	none (no result: Pf growth 96h)
CCCCc1ncc(CN2CCN(Cc3ccc(C)cc3)C(CCO)C2)[nH]1 (stereo unspecified)	Pf growth 48h inconclusive
COc1cccc(CNC(=O)CCC2CCCN(C(=O)c3cccc4c(C)c(C)[nH]c34)C2)c1 (stereo unspecified)	Pf growth 48h 12µM
CC(=O)O[C@@H]1CC[C@@]2(C)[C@H](C1)[C@H](OC(C)=O)C[C@@H]1[C@@H]2C[C@H]2[C@@H]3CN4C[C@H](C)CC[C@H]4[C@H](C)[C@H]3CC[C@@]12O	none (no result: Pf growth 48h, NS1 inh, Pf growth 96h)
CCc1ccc(NC(=S)Nc2cccc(OC)c2)cc1	Cycloheximide cs 15.7, Shiga inhibitor 67.3, Pf growth 96h inconclusive
COc1ccc(C(=O)Oc2coc(CSc3nnc(NC(=O)c4cccs4)s3)cc2=O)cc1	none
CSc1nnc(-c2sc3cc(C(F)(F)F)cnc3c2-c2ccccc2)n1C	Pf growth 96h 6.57µM (no result: Pf growth 48h)
COc1ccc2c(c1OC)C(=O)N(c1ccc(F)cc1)C2	Cycloheximide cs 36, Shiga inhibitor 65
CCN(CC)CCN1C(=O)C(=O)/C(=C(/O)c2ccc(OC)cc2)C1c1cccs1 (stereo unspecified)	Cycloheximide cs 58, Pf growth 48h inconclusive, NS1 inh inconclusive, Shiga inhibitor 67
O=C(O)CCSc1ccc2ccccc2n1	Shiga inhibitor 30!
COc1ccc2c(ccc[n+]2CC(=O)c2ccccc2)c1	none
Cc1noc(C)c1C(=O)OCC(=O)NCCC1=CCCCC1	none (no result: Pf growth 96h)
CCOc1ccccc1NS(=O)(=O)c1ccc2oc(=O)ccc2c1	none
Fc1ccc(NC(=S)N2CCc3ccccc3C2)c(F)c1	Cycloheximide cs 32, Shiga inhibitor 67, Pf growth 96h inconclusive
CCN(CC)S(=O)(=O)c1ccc(C(=O)OCC(=O)NCCN2C(=O)CSC2=O)cc1	none
c1ccc2c(c1)NC(c1ccncc1)n1c-2nc2ccccc21 (stereo unspecified)	Pf growth 48h 2.6µM
CSc1ncccc1C(=O)OCC(=O)c1ccccc1	none
COc1ccc(NC(=O)Nc2ccc(N(C)C)cc2)cc1	Cycloheximide cs 30, Shiga inhibitor 97 (no result: Pf growth 96h)
CCn1cc(Cl)c(C(=O)N2N=C(c3ccc4ccccc4c3)CC2c2ccccc2O)n1 (stereo unspecified)	Pf growth 48h 2.08µM, Pf growth 96h 1.47µM
Cc1ccccc1CSCc1nc(N)nc(Nc2ccccc2C)n1	Cycloheximide cs 49, Shiga inhibitor 85 (no result: NS1 inh)
Cc1ccc(NC(=O)c2ccc(S(=O)(=O)N3CCOCC3)cc2)cc1	Cycloheximide cs 29.2
CCOC(=O)CCSc1nc(C)c2cc(OC)ccc2n1	Cycloheximide cs 51, Shiga inhibitor 80
CN(CCNC(=O)C1CCC(=O)N(Cc2cccc(F)c2)C1)CCc1ccccc1 (stereo unspecified)	Pf growth 96h inconclusive
CCn1c(C)c(P(c2ccccc2)c2ccccc2)[n+]2ccccc12	Pf growth 48h 1.5µM, Pf growth 96h 8.3µM (no result: NS1 inh)
CC(C)n1ncc2c(C(=O)N3CCN(Cc4ccc(Cl)s4)CC3)cc(C3CC3)nc21	Pf growth 48h 13µM, Pf growth 96h inconclusive (no result: Cycloheximide cs, NS1 inh, Shiga inhibitor)
O=C(COc1ccc(Br)cc1CNCCCN1CCOCC1)Nc1ccccc1	Pf growth 48h 3.7µM, Pf growth 96h 2.9µM
CCOC(=O)C1=C(CC)OC(N)=C(C#N)C1c1ccsc1 (stereo unspecified)	Pf growth 96h 13µM
CCC(=O)c1ccc(N2CCN(C(=O)COc3ccccc3F)CC2)c(F)c1	Pf growth 48h inconclusive
Fc1ccccc1Nc1nc(-c2ccncc2)nc2ccccc12	Pf growth 48h inconclusive, Pf growth 96h inconclusive
COCCN(C(=O)CCl)C(C(=O)NC1CCCCC1)c1ccccc1C (stereo unspecified)	Pf growth 48h 10.4µM, Pf growth 96h 8.28µM
CCN(CC)C(=O)C(=O)N/N=C/c1ccc(C(=O)O)cc1	none
Cc1cccc(C(=O)OCc2cnc(Cl)s2)c1	Cycloheximide cs 11
COc1ccc(/C=C/C(=O)Nc2ccc(N3CCOCC3)cc2)cc1	none
O=C(c1ccccc1)c1ccc(N2CCNCC2)cc1	Cycloheximide cs 34.0, Shiga inhibitor active (no result: Pf growth 96h)
Cc1noc(C)c1COc1cccc(C(=O)N2CCN(C/C=C/c3ccccc3)CC2)c1	Pf growth 48h 10µM (no result: Pf growth 96h)
CC(C)C(NC(=O)CNC(=O)OC(C)(C)C)C(=O)NCc1ccccc1 (stereo unspecified)	none
CCCCc1cc(=O)oc2c3c(cc(OCC(=O)NCCCO)c12)OC(C)(C)CC3	Pf growth 48h inconclusive, Pf growth 96h inconclusive
COc1cccc(-n2c(N)cc(=O)nc2SCC(=O)N2CCN(c3ccccc3)CC2)c1	none
COc1ccc(CNC(=O)c2ccc(C)o2)cc1	Cycloheximide cs 12.9
CC(C)(C)c1ccc(C2=CSC3=NCCN23)cc1	Pf growth 48h inconclusive, Pf growth 96h 0.262µM
O=C(CSc1nnc(-c2ccccc2F)o1)Nc1ccc(N2CCOCC2)cc1	none (no result: Cycloheximide cs, NS1 inh, Shiga inhibitor)
Cc1ccccc1C(=O)NC1CCN(CC(=O)NCc2cccs2)CC1	Pf growth 96h inconclusive (no result: NS1 inh)
O=C(Nc1ccc2c(c1)OCO2)c1noc2c1CCCCC2	Cycloheximide cs 38.2, Shiga inhibitor 100.8
Cc1ccc(NC(=O)c2sc3nc(C)nc(N4CCN(c5ccccn5)CC4)c3c2C)c(C)c1	Pf growth 48h inconclusive
O=C(c1ccc(S(=O)(=O)N2CCOCC2)cc1)N1CCCc2ccccc21	Cycloheximide cs 22, Pf growth 96h inconclusive
COc1cccc(Nc2nc(-c3ccc(O)cc3)cs2)c1	Cycloheximide cs 35
CSc1nc(/C=C2\C=Nc3ccccc32)c(O)n1C	Cycloheximide cs 17, Pf growth 48h inconclusive, Shiga inhibitor 117
COc1ccc(C(=O)/C=C2/c3ccccc3CC(C)(C)N2C)cc1OC	Pf growth 96h 11.7µM
O=C(NC(=O)c1cccc(F)c1)Nc1nc(-c2ccc(F)cc2)cc(C(F)(F)F)n1	Pf growth 48h inconclusive (no result: NS1 inh)
O=C(NC1CCS(=O)(=O)C1)c1sc2ccccc2c1Cl (stereo unspecified)	none (no result: NS1 inh)
COc1ccc(OC)c(/C=N/NC(=O)C(=O)N2CCCCCC2)c1	none
COc1cc(/C=C/C(=O)OCC(=O)NC(=O)NC23CC4CC(CC(C4)C2)C3)ccc1OCC#N	Pf growth 48h 14.7µM, Pf growth 96h inconclusive
CCN(CC(=O)Nc1c(F)cccc1F)C(=O)CCc1nc2cc(S(=O)(=O)N3CCOCC3)ccc2n1C	Pf growth 96h inconclusive (no result: Cycloheximide cs, NS1 inh, Shiga inhibitor)
CN(CCC#N)c1ccc(/C=C(\C#N)c2ccccn2)cc1	Cycloheximide cs 48, Shiga inhibitor active
